Records with an inconclusive call do not appear. Unmarked numbers belong to inactive results. Activity calls are given as the source filed them. Calls come from the whole dose curve; as a rule, active = well fitted inhibition curve with a large enough effect; inconclusive = small, poorly fitted or top-dose-only effect; inactive = flat fitted curve, though single readings scatter.
Key:
[1] = Drug repurposing screens with cells derived from glioblastoma tumor samples (AID 1345199); conditions: GBM patient neurospheres viability, ATP luminescence, 48 h; note: nearly all actives have a fitted effect of over 40% in size
How it was run: (§1)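 Four patient lines of CD133+ GBM neurospheres were screened at several concentrations; hits were retested in those lines plus three slower-growing GBM lines, using 48-hour treatment and ATP-based viability.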

[2] = system: astro; test: as above; conditions: viability, ATP luminescence, 48 h; series mostly up to 45.9 µM
How it was run: as §1

[3] = at 45.9 µM (top of the series), tumour line B
[4] = at 45.9 µM (top of the series), tumour line D
[5] = at 46.1 µM (top of the series), tumour line C
[6] = at 46 µM (top of the series), tumour line A
[7] = at 20 µM (top of the series), tumour line C
[8] = at 21.2 µM (top of the series), tumour line B
[9] = at 21.2 µM (top of the series), tumour line D
% is set by controls: 0 for no effect and ±100 for the full control effect; potency is the fitted concentration of half-maximal effect.

Question: Which activity, negative = cell killing [1, 3] does the source give for `CC(=NCc1ccccc1)c1ccccc1O` here?
Answer: -12.5%

Question: What about the activity, negative = cell killing [1, 4] of the same compound?
Answer: -14.9%

Question: And the activity, negative = cell killing [1, 5]?
Answer: 6.85%

Question: With `CC1=C(/C=C/C(C)=C/C=C/C(C)=C/C(=O)Oc2c(C)c(C)c3c(c2C)CC[C@@](C)(CCC[C@H](C)CCC[C@H](C)CCCC(C)C)O3)C(C)(C)CCC1` as the compound, how does the activity, negative = cell killing [1, 3] read?
Answer: -7.62%

Question: What about the activity, negative = cell killing [1, 4] of the same compound?
Answer: -2.61%

Question: And the Potency ([1]; tumour line A)?
Answer: 25.1 µM (active)

Question: Which activity, negative = cell killing [1, 3] does the source give for `C[C@@H]1C[C@H]2[C@@H]3CCC4=CC(=O)C=C[C@]4(C)[C@@]3(F)[C@@H](O)C[C@]2(C)[C@@]1(O)C(=O)COC(=O)c1cccc(S(=O)(=O)O)c1` here?
Answer: -14.3%

Question: What about the activity, negative = cell killing [1, 4] of the same compound?
Answer: -16.1%

Question: What about the activity, negative = cell killing [1, 6] of the same compound?
Answer: -5.39%

Question: For `NC[C@@H]1CC[C@@H](N)[C@@H](O[C@H]2[C@H](O)[C@@H](O[C@H]3O[C@H](CO)[C@@H](O)[C@H](N)[C@H]3O)[C@H](N)C[C@@H]2N)O1`, which activity, negative = cell killing [1, 3] is on record?
Answer: 0.351%

Question: And the activity, negative = cell killing [1, 4]?
Answer: 3.76%

Question: And the activity, negative = cell killing [1, 6]?
Answer: -27.2%

Question: And the activity, negative = cell killing [1, 5]?
Answer: -13%

Question: Which results are given for `N#Cc1ccc2c(c1)N(CCCN1CCC(O)CC1)c1ccccc1S2`?
Answer: activity, negative = cell killing [1, 3]: -29.3%; activity, negative = cell killing [1, 5]: 15.3%; Potency ([1]; tumour line A): 5.01 µM (active)

Question: For `CCOC(=O)[C@@H](N)CS`, which activity, negative = cell killing [1, 3] is on record?
Answer: -8.18%

Question: What about the activity, negative = cell killing [1, 4] of the same compound?
Answer: -11.2%

Question: What about the activity, negative = cell killing [1, 6] of the same compound?
Answer: -24.4%

Question: What about the activity, negative = cell killing [1, 5] of the same compound?
Answer: 1.04%

Question: With `COc1ccc(/C=C/C(=O)OCCC(C)C)cc1` as the compound, how does the activity, negative = cell killing [1, 3] read?
Answer: 1.41%

Question: And the activity, negative = cell killing [1, 4]?
Answer: -11.4%

Question: What about the activity, negative = cell killing [1, 6] of the same compound?
Answer: 4.4%

Question: And the activity, negative = cell killing [1, 5]?
Answer: -1.14%

Question: Which results are given for `CN1C(=O)OC(C)(C)C1=O`?
Answer: activity, negative = cell killing [1, 7]: -9%; activity, negative = cell killing [1, 8]: 0.292%; activity, negative = cell killing [1, 9]: -3.8%; activity, negative = cell killing ([1]; at 21.3 µM (top of the series), tumour line A): -18.7%

Question: Which results are given for `CCCCC[C@H](O)/C=C/[C@H]1[C@H](O)CC(=O)[C@@H]1CCCCCCC(=O)O`?
Answer: activity, negative = cell killing [1, 7]: 1.46%; activity, negative = cell killing [1, 8]: -10.6%; activity, negative = cell killing [1, 9]: -20.2%; Potency ([1]; tumour line A): 11.2 µM (active)

Question: For `NS(=O)(=O)c1cc2c(cc1Cl)NC(Cc1ccccc1)NS2(=O)=O` (stereo not given), which activity, negative = cell killing [1, 3] is on record?
Answer: 4.57%

Question: And the activity, negative = cell killing [1, 4]?
Answer: 9.26%

Question: What about the activity, negative = cell killing [1, 6] of the same compound?
Answer: -28.7%

Question: What about the activity, negative = cell killing [1, 5] of the same compound?
Answer: 0.872%

Question: Which results are given for `CC(C)C1=CC2=CC[C@@H]3[C@](C)(CCC[C@@]3(C)C(=O)O)[C@H]2CC1`?
Answer: activity, negative = cell killing [1, 3]: -3.87%; activity, negative = cell killing [1, 4]: 2.46%; activity, negative = cell killing [1, 5]: -9.17%

Question: With `O=C(CCCN1CCC(C(=O)c2ccc(F)cc2)CC1)c1ccc(F)cc1` as the compound, how does the activity, negative = cell killing [1, 3] read?
Answer: -22%

Question: What about the activity, negative = cell killing [1, 5] of the same compound?
Answer: -4.95%

Question: What about the Potency ([1]; tumour line A) of the same compound?
Answer: 8.91 µM (active)

Question: Which activity, negative = cell killing [1, 3] does the source give for `O=C(O)[C@@H]1C[C@H](CP(=O)(O)O)CCN1` here?
Answer: -4.93%

Question: What about the activity, negative = cell killing [1, 4] of the same compound?
Answer: -11.9%

Question: What about the activity, negative = cell killing [1, 6] of the same compound?
Answer: -21.2%

Question: What about the activity, negative = cell killing [1, 5] of the same compound?
Answer: -14%

Question: And the Potency [2]?
Answer: inactive

Question: Which results are given for `CCCCC(=O)O[C@H]1CC[C@H]2[C@@H]3CCc4cc(O)ccc4[C@H]3CC[C@]12C`?
Answer: activity, negative = cell killing [1, 3]: -20.6%; activity, negative = cell killing [1, 5]: 8.7%; Potency ([1]; tumour line A): 28.2 µM (active); Potency ([1]; tumour line D): 11.2 µM (active)

Question: Which activity, negative = cell killing [1, 3] does the source give for `O=C(O)c1cc(O)c2c(c1)[C@H]([C@H]1c3cc(C(=O)O)cc(O)c3C(=O)c3c(O[C@@H]4O[C@H](CO)[C@@H](O)[C@H](O)[C@H]4O)cccc31)c1cccc(O[C@@H]3O[C@H](CO)[C@@H](O)[C@H](O)[C@H]3O)c1C2=O` here?
Answer: -24.5%

Question: And the activity, negative = cell killing [1, 4]?
Answer: -3.04%

Question: What about the activity, negative = cell killing [1, 6] of the same compound?
Answer: -24%

Question: And the activity, negative = cell killing [1, 5]?
Answer: -0.084%

Question: What does the source list for `NC(=O)c1cc[n+](CC2=C(C(=O)O)N3C(=O)[C@@H](NC(=O)C(c4ccccc4)S(=O)(=O)[O-])[C@H]3SC2)cc1` (stereo not given in full)?
Answer: activity, negative = cell killing [1, 7]: 7.27%; activity, negative = cell killing [1, 8]: -0.0366%; activity, negative = cell killing [1, 9]: -7.97%

Question: With `CC(O)[C@@H]1NC(=O)[C@H](Cc2ccccc2)NC(=O)[C@H](C(C)O)NC(=O)[C@H](CCCCN)NC(=O)[C@H](Cc2c[nH]c3ccccc23)NC(=O)[C@H](Cc2ccccc2)NC(=O)[C@H](Cc2ccccc2)NC(=O)[C@H](CC(N)=O)NC(=O)[C@H](CCCCN)NC(=O)[C@@H](NC(=O)CNC(=O)[C@H](C)N)CSSC[C@@H](C(=O)O)NC(=O)[C@H](CO)NC1=O` (stereo not given in full) as the compound, how does the activity, negative = cell killing [1, 3] read?
Answer: -13.9%

Question: And the activity, negative = cell killing [1, 4]?
Answer: -20.3%

Question: And the activity, negative = cell killing [1, 6]?
Answer: -21.3%

Question: What about the activity, negative = cell killing [1, 5] of the same compound?
Answer: -3.11%

Question: What about the Potency [2] of the same compound?
Answer: inactive

Question: For `CCCCC[C@H](O)/C=C/[C@@H]1[C@H]2C/C(=C/CCCC(=O)O)O[C@H]2C[C@H]1O`, which activity, negative = cell killing [1, 3] is on record?
Answer: -2.96%

Question: And the activity, negative = cell killing [1, 4]?
Answer: 0.816%

Question: What about the activity, negative = cell killing [1, 6] of the same compound?
Answer: -14.4%

Question: And the activity, negative = cell killing [1, 5]?
Answer: -18.7%

Question: Which results are given for `CCC(C)[C@@H](N)C(=O)O` (stereo not given in full)?
Answer: activity, negative = cell killing [1, 3]: -9.25%; activity, negative = cell killing [1, 4]: -6.09%; activity, negative = cell killing [1, 6]: -16.7%; activity, negative = cell killing [1, 5]: 10.2%

Question: What does the source list for `CCCCCCCCCCCCCCCC(=O)OC[C@@H](O)[C@H]1OC[C@H](O)[C@H]1O`?
Answer: activity, negative = cell killing [1, 3]: -4.52%; activity, negative = cell killing [1, 4]: 10.4%; activity, negative = cell killing [1, 5]: -6.66%

Question: With `O=C1c2ccccc2CN2C(=O)c3ccccc3CN12` as the compound, how does the activity, negative = cell killing [1, 3] read?
Answer: -20.4%

Question: What about the activity, negative = cell killing [1, 4] of the same compound?
Answer: -5.7%

Question: What about the activity, negative = cell killing [1, 6] of the same compound?
Answer: -23.1%

Question: And the activity, negative = cell killing [1, 5]?
Answer: -20%

Question: Which results are given for `C[C@@H]1NC(=O)[C@@H](N)CNC(=O)[C@H](C2CCNC(N)=N2)NC(=O)/C(=C/NC(N)=O)NC(=O)[C@H](CNC(=O)C[C@@H](N)CCCN)NC1=O` (stereo not given in full)?
Answer: activity, negative = cell killing [1, 7]: 24.6%; activity, negative = cell killing [1, 8]: -11.2%; activity, negative = cell killing [1, 9]: -13.8%; activity, negative = cell killing [1, 3]: -12.9%; activity, negative = cell killing [1, 4]: -1.47%; activity, negative = cell killing [1, 5]: -18.8%; Potency [2]: inactive

— PubChem BioAssay (NCATS)
